For six molecules, inhibition results are on record in ChEMBL document CHEMBL1961873, “Compounds: GSK PKIS; Assays: Nanosyn kinase panel” (2012).

Experiment [1] concerns the target Fibroblast growth factor receptor 4 (Homo sapiens) (UniProt P22455). The note with it: at 1 µM.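 Note: reported figure is the averaged percent inhibition of FGFR4, from the GSK PKIS kinase screening panel.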
Experiment [2] addresses Tyrosine-protein kinase Fgr (Homo sapiens) (UniProt P09769). The note with it: at 0.1 µM.
Experiment [3] has the same target. Particulars: at 1 µM.
Experiment [4] concerns the target Vascular endothelial growth factor receptor 1 (Homo sapiens) (UniProt P17948). Particulars: at 0.1 µM.
For experiment [5] the target is unchanged. Particulars: at 1 µM.
In experiment [6] the target is Receptor-type tyrosine-protein kinase FLT3 (Homo sapiens) (UniProt P36888). Particulars: at 0.1 µM.
The target is the same in experiment [7]. Particulars: at 1 µM.
In experiment [8] the test system is T1, Receptor-type tyrosine-protein kinase FLT3 (Homo sapiens), P36888 [D835Y].
T1 sequence (whole entry): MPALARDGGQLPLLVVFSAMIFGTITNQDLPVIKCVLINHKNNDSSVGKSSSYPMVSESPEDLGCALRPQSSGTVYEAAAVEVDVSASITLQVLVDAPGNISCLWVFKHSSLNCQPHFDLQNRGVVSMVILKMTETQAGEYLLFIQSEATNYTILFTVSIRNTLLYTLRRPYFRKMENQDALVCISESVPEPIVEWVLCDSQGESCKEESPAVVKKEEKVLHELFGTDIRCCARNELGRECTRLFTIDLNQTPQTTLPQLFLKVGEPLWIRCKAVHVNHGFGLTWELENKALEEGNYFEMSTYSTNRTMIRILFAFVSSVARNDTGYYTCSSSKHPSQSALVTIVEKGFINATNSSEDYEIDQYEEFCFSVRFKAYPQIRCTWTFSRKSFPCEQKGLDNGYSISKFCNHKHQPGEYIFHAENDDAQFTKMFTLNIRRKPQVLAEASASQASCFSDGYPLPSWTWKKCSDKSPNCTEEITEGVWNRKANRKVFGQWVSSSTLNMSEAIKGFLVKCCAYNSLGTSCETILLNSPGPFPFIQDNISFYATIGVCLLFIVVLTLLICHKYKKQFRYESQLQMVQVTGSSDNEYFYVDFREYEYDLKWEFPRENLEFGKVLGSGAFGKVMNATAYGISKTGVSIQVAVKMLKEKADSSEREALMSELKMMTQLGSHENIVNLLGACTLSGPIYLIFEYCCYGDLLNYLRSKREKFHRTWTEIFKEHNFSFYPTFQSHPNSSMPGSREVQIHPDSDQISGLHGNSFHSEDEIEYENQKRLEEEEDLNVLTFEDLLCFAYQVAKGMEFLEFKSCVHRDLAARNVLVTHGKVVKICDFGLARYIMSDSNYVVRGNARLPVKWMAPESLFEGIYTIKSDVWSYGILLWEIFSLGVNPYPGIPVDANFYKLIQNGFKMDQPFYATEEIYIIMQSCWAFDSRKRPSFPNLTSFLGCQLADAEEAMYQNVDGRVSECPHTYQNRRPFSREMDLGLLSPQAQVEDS
The note with it: at 0.1 µM.

Experiment [9] addresses Non-receptor tyrosine-protein kinase TYK2 (Homo sapiens) (UniProt P29597). The note with it: at 1 µM.
Experiment [10] deals with T2, Tyrosine-protein kinase receptor TYRO3 (Homo sapiens) (UniProt Q06418).
T2 sequence (whole entry): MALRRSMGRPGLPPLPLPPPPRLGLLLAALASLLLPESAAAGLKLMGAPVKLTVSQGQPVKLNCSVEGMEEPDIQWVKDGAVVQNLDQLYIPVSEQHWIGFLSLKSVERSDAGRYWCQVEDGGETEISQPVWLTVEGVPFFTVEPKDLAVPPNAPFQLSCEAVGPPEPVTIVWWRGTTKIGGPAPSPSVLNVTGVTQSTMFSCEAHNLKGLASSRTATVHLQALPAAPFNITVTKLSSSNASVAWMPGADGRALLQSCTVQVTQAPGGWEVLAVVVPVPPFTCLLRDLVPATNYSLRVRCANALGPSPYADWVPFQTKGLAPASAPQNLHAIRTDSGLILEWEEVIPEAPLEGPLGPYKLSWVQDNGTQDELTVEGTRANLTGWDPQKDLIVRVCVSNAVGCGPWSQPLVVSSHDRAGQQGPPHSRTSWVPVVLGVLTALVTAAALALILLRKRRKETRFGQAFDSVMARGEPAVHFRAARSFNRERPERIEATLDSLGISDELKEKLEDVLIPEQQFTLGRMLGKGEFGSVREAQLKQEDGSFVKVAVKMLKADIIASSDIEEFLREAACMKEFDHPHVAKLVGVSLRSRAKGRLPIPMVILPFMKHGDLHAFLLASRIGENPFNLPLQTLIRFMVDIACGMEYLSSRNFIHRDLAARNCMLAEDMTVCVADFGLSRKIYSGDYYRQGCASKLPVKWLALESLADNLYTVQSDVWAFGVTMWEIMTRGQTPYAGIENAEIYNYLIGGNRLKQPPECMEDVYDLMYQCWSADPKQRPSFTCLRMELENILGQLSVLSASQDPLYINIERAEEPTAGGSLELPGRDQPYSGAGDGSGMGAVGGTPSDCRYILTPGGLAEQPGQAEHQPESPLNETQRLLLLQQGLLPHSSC
The note with it: at 0.1 µM.

The target in experiment [11] is T2, Tyrosine-protein kinase receptor TYRO3 (Homo sapiens). Particulars: at 1 µM.
For experiment [12], the target named is Tyrosine-protein kinase Yes (Homo sapiens) (UniProt P07947). The note with it: at 0.1 µM.
Experiment [13] shares this target. Particulars: at 1 µM.
The target of experiment [14] is T3, Tyrosine-protein kinase ZAP-70 (Homo sapiens) (UniProt P43403).
T3 sequence (whole entry): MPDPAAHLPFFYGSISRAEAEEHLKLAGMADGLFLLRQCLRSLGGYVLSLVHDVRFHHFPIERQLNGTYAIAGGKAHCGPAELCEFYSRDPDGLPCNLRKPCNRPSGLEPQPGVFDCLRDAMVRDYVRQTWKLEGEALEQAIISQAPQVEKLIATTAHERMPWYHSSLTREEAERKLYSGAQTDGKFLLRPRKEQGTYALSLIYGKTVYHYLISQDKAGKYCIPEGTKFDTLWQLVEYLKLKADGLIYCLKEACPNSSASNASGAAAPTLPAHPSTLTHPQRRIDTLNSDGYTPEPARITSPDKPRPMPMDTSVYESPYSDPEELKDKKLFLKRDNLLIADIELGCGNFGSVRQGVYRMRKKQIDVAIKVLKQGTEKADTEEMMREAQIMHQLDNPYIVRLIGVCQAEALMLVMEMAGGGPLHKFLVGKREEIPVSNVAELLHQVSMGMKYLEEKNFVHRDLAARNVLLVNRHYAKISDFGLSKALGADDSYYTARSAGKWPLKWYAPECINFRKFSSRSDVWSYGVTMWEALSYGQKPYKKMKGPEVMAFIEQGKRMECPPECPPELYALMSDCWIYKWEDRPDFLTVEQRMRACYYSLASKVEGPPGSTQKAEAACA
The note with it: at 0.1 µM.

For experiment [15], the target named is T3, Tyrosine-protein kinase ZAP-70 (Homo sapiens). Particulars: at 1 µM.
The target in experiment [16] is Serine/threonine-protein kinase B-raf (Homo sapiens) (UniProt P15056). Particulars: at 0.1 µM.
The target is the same in experiment [17]. The note with it: at 1 µM.
Experiment [18] deals with Serine/threonine-protein kinase B-raf (Homo sapiens), P15056 [V600E]. The note with it: at 0.1 µM.
For experiment [19] the test system is unchanged. Particulars: at 1 µM.
The target of experiment [20] is RAF proto-oncogene serine/threonine-protein kinase (Homo sapiens) (UniProt P04049). The note with it: at 0.1 µM.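 Note: values are mean CRAF kinase inhibition from profiling of the GSK Published Kinase Inhibitor Set.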
RAF proto-oncogene serine/threonine-protein kinase (Homo sapiens), sequence (P04049 whole entry): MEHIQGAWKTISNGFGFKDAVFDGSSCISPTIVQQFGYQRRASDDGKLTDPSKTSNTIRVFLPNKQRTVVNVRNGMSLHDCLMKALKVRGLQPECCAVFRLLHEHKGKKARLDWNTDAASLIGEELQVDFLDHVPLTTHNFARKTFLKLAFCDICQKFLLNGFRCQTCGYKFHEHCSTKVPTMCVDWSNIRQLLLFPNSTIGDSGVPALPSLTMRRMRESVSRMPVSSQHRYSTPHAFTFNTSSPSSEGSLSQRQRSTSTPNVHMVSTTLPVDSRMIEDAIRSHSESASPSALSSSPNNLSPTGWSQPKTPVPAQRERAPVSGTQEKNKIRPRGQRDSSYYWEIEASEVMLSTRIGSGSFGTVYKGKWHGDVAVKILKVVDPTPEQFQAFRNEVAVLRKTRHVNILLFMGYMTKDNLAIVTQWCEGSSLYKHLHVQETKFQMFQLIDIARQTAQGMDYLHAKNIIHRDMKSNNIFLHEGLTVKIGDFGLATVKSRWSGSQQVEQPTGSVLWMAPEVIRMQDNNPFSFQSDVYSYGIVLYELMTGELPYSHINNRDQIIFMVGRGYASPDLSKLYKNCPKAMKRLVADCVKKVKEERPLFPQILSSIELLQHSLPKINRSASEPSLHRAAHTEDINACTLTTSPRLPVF

Serine/threonine-protein kinase B-raf (Homo sapiens), sequence (P15056 whole entry): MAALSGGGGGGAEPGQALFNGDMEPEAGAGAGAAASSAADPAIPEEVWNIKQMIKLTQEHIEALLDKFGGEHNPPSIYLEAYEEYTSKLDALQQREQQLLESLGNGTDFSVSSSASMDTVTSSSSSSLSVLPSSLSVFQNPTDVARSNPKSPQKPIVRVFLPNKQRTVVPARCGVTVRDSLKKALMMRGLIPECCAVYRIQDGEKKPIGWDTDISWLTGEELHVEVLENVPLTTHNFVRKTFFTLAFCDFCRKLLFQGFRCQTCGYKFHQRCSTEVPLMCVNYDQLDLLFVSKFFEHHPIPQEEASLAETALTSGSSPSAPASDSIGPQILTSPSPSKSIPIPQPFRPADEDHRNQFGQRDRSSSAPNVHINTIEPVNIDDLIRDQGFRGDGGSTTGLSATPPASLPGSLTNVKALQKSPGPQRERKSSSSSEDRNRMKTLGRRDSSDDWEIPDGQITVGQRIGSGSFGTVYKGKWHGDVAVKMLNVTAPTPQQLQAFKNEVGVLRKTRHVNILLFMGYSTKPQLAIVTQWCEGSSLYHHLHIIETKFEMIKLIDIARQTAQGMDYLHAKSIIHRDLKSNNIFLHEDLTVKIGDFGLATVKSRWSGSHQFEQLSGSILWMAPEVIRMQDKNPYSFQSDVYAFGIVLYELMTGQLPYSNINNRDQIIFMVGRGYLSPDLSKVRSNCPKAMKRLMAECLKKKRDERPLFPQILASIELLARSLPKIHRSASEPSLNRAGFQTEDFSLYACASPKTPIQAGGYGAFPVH
Tyrosine-protein kinase Yes (Homo sapiens), sequence (P07947 2-543 limits assumed): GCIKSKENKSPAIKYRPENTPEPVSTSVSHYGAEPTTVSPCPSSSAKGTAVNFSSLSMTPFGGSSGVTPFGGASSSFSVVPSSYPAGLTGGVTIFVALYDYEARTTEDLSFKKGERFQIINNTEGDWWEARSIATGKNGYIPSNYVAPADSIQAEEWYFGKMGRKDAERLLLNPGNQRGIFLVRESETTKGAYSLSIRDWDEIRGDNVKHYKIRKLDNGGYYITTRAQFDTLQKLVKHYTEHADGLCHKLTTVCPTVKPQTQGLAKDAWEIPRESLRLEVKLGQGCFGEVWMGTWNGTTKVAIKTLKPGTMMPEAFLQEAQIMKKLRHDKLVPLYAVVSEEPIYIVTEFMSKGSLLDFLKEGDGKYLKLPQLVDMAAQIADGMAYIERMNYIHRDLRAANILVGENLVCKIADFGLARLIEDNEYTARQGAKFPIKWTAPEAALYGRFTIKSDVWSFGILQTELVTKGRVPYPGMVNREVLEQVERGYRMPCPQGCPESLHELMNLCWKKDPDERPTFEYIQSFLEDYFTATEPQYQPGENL
Serine/threonine-protein kinase B-raf (Homo sapiens), P15056 [V600E], sequence (P15056 whole entry V600E): as the sequence (P15056 whole entry) above, with V600E counted along it
Vascular endothelial growth factor receptor 1 (Homo sapiens), sequence (P17948 whole entry): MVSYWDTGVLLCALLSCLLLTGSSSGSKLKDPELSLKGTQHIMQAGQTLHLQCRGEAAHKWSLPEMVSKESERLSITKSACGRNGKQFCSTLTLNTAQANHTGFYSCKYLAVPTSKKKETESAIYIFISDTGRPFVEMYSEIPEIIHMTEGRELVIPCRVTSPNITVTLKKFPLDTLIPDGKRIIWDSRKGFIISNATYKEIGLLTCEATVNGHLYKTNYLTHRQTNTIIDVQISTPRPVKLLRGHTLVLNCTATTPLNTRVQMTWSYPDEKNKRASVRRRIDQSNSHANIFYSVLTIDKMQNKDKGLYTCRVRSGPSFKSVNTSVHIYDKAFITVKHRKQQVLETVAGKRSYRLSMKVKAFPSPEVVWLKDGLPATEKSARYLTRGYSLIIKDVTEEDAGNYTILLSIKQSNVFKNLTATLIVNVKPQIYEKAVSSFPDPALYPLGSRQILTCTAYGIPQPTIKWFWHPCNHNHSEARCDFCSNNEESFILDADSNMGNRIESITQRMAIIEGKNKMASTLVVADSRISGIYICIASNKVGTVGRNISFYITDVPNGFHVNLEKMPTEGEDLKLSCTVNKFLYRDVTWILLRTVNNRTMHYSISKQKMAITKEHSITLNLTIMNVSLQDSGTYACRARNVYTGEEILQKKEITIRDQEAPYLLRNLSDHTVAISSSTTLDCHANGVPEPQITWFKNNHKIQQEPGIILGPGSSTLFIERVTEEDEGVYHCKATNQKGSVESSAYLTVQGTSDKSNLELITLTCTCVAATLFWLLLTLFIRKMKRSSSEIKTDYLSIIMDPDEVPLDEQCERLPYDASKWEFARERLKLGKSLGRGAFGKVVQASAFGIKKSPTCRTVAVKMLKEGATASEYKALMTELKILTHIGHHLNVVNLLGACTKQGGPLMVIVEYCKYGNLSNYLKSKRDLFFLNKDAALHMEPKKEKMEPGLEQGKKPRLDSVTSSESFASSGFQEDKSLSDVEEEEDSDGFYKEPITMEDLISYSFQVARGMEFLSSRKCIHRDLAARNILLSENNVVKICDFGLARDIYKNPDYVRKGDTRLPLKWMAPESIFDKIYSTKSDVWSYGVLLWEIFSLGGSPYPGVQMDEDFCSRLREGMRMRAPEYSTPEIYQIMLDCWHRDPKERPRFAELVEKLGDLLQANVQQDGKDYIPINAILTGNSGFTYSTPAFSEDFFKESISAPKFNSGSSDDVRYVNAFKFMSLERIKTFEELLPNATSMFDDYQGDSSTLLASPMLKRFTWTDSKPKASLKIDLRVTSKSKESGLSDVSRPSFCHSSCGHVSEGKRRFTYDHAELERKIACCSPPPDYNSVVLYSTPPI
Fibroblast growth factor receptor 4 (Homo sapiens), sequence (P22455 22-802 limits assumed): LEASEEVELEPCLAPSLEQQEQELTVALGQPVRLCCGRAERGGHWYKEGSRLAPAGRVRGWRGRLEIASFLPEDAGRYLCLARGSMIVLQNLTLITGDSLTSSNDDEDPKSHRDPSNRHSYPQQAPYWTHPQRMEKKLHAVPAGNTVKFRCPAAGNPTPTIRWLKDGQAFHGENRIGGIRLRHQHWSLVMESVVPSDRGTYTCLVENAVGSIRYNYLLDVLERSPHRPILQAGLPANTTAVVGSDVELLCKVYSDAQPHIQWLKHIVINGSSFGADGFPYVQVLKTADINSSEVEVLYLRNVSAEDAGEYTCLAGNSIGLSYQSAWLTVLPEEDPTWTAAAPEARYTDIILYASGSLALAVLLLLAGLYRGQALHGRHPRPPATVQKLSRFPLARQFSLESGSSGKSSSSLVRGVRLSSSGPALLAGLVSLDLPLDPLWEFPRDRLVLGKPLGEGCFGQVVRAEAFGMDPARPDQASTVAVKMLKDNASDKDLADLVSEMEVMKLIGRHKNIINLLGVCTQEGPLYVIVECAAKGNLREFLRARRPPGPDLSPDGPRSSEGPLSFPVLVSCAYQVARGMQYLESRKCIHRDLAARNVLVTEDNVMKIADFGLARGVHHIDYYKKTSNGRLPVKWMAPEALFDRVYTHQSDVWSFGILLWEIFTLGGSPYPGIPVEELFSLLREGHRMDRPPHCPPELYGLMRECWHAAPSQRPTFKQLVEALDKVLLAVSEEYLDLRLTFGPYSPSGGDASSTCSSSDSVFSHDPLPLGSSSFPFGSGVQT
Tyrosine-protein kinase Fgr (Homo sapiens), sequence (P09769 2-529 limits assumed): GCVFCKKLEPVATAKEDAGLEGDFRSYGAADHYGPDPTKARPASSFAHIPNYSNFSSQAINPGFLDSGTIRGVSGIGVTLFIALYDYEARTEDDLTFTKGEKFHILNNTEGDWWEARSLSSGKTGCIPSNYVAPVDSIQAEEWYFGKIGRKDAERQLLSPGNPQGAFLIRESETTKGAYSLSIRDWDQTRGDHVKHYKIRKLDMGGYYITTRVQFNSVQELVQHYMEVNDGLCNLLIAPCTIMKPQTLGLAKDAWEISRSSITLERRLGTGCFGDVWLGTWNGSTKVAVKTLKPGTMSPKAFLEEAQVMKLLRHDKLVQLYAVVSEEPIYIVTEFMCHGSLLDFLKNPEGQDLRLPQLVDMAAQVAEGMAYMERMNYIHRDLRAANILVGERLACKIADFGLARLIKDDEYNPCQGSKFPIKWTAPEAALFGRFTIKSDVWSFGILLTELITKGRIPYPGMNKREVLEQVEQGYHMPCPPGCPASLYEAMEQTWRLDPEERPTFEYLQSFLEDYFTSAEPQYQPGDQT

Turning to `COc1ccc2[nH]c3c4[nH]c5ccc(OC)cc5c4c4c(c3c2c1)C(=O)NC4=O`, the inhibition in experiment [1] was determined as 3.95%; in experiment [2] it was 10.8%; in experiment [3], 28%; in experiment [4], 2.46%; in [5] it was 19.2%; in experiment [6], 28.6%. Besides, the inhibition in experiment [7] was 79.1%; in experiment [8] it was 65%; in [9], -0.6%; in [10] it was 17.1%; in experiment [11], 63.7%; in [12] it was 6.75%. Also, the inhibition in experiment [13] was determined as 33.5%; in experiment [14] it was 2.68%; in experiment [15] it was 8.6%; in experiment [16] it was 5.05%; in experiment [17], 7.83%; in [18], 5.01%. Further, the inhibition was 6.69% in [19] and -1.72% in experiment [20].

For `Nc1ncc(-c2cccc(S(N)(=O)=O)c2)c2scc(-c3ccc(F)c(Cl)c3)c12`, the inhibition in experiment [1] was found to be 5.88%; in [2], 10.9%; in experiment [3] it was 45.8%; in experiment [4], 4.56%; in [5] it was 14.9%; in experiment [6] it was 1.34%. Besides, the inhibition is 5.98% in experiment [7]; -3.2% in experiment [8]; -2.5% in experiment [9]; 4.05% in [10]; 25.1% in [11]; 11.5% in [12]. For the same molecule, the inhibition in [13] came out at 56.4%; in experiment [14], 1.28%; in [15], 2.18%; in experiment [16], 6.39%; in experiment [17], 15.3%; in experiment [18] it was 5.84%. The inhibition in experiment [19] was 10.1%; in experiment [20], -0.36%.

Consider `CCc1nn2ncccc2c1-c1ccnc(NC2CC2)n1`, for which the inhibition in experiment [1] was determined as 1.27%; in experiment [2] it was 3.49%; in experiment [3], 3.74%; in [4] it was 0.02%; in experiment [5] it was 2.1%; in [6] it was 3.16%. Moreover, the inhibition was 3.41% in experiment [7]; -7.04% in experiment [8]; 2.1% in experiment [9]; -0.14% in experiment [10]; 3.06% in [11]; 1.2% in [12]. Moreover, the inhibition is 6.6% in experiment [13]; 1.02% in experiment [14]; -2.31% in experiment [15]; 2.93% in [16]; 4.97% in [17]; 3.84% in experiment [18]. The values for the inhibition in experiment [19] and in [20] were 3.79% and 0.39%, respectively.

Regarding `Cc1cccc2c1NC(=O)/C2=N\Nc1ccc(S(N)(=O)=O)cc1`, the inhibition in experiment [1] is 1.63%; in [2], 0.52%; in experiment [3], 4.37%; in [4], -0.48%; in experiment [5], -0.65%; in experiment [6] it was 2.88%. Further, the inhibition is 8.43% in experiment [7]; 3.4% in [8]; -0.5% in experiment [9]; 3.05% in experiment [10]; 1.39% in experiment [11]; 0.81% in [12]. Moreover, the inhibition was -0.24% in [13]; 2.59% in [14]; 2.59% in experiment [15]; 3.47% in experiment [16]; 4.79% in [17]; 2.89% in [18]. Further, the inhibition in [19] was 3.31%; in [20] it was -3.52%.

On to `COC(=O)Nc1nc2ccc(Oc3ccc(NC(=O)Nc4cccc(Cl)c4)cc3)cc2[nH]1`, for which the inhibition in experiment [1] was -0.03%; in [2], 2.28%; in experiment [3], 4.23%; in [4], 28.6%; in experiment [5], 56.8%; in [6], 21.1%. In addition, the inhibition is 57.2% in experiment [7]; -4.92% in experiment [8]; -0.96% in [9]; 3.45% in experiment [10]; 11% in experiment [11]; 0.67% in experiment [12]. Besides, the inhibition in experiment [13] turned out to be 2.42%; in experiment [14], 0.78%; in experiment [15], 2.42%; in [16] it was 6.07%; in [17], 17.1%; in [18], 6.79%. Also, the inhibition in [19] is 15.1%; in [20], -4.01%.

Turning to `CS(=O)(=O)CCNCc1ccc(-c2ccc3ncnc(Nc4ccc(OCc5ccccc5)c(C(F)(F)F)c4)c3c2)o1`, the inhibition in experiment [1] stood at 2.14%; in experiment [2] it was 1.98%; in [3] it was 4.93%; in [4] it was 1.28%; in [5] it was 0.39%; in experiment [6] it was 3.55%. Besides, the inhibition in experiment [7] was 2.04%; in experiment [8], -8.47%; in [9], -3.76%; in experiment [10], 5.89%; in experiment [11], 6.25%; in experiment [12], 2.85%. Besides, the inhibition stood at 7.92% in [13]; 0.47% in [14]; 2.41% in experiment [15]; 5.9% in experiment [16]; 4.19% in [17]; 3.97% in [18]. In addition, the inhibition stood at 3% in [19] and 1.81% in [20].

By inhibition is commonly meant the change of the read-out against control, counted positive when it falls.
